ChEMBL document CHEMBL3988442, “University of Dundee, Small-Polar-MMV Screening Library” (2021)
Hit rate of the full screen: of about 48,000 compounds, about 13,000 (27%) showed an effect of 50% or more. The list shows a part of the results.

Tested on: Wolbachia pipientis
Assay: Anti-Wolbachia Cell-Based Screen
Assay type: functional
Design: scale not given: in the data most compounds retested in dose-response had high values
Settings: 5 µM

SMILES | Percent Effect
CC(C)Oc1ncnc2c1CCN(Cc1ccc(F)cc1)CC2.O=C(O)C(F)(F)F | 2.897%
CS(=O)(=O)N1C[C@@H](NC(=O)c2ccno2)[C@@H]2OCCC[C@@H]21 | 112.1%
COc1ccccc1S(=O)(=O)N1CC(N(C)C)Cc2ccccc21 (stereo not given) | 4.709%
O=C(NCc1cccc(F)c1F)c1cc(CN2CCCC(O)C2)on1 (stereo not given) | -4.232%
CC(C)n1nnc2c(sc3nc(N4CCOCC4)c4c(c32)CCC4)c1=O | 121.1%
O=C(O)c1ccccc1-c1ccc(CN2CCOCC2)cn1 | 106.2%
Cn1c(CCNC(=O)CC[C@@H]2CCCN3CCCC[C@H]23)n[nH]c1=O | -0.3828%
Cc1cnc(C)c(N2CCC(c3nccn3Cc3cscn3)CC2)n1 | 32.35%
Cc1cccc(NC(=O)CCC(=O)NCC(=O)c2ccccc2F)c1 | -5.456%
Cc1nc(CN2C(=O)CC[C@@H]3[C@H]2CCN3C(=O)C2CCOCC2)cs1 | -12.01%
Cc1ccc(-c2nc(CNC3CCc4ncnn4C3)no2)cc1 (stereo not given) | 118.2%
Cc1csc(NC(=O)CN2CCC(c3ccnn3CCO)CC2)n1 | -8.035%
COc1ccc(Cl)cc1-n1cnc(CCNC(C)=O)c1 | -30.19%
CCOCC1CN(C(=O)Cc2ccccn2)Cc2cnn(C)c21.O=C(O)C(F)(F)F.O=C(O)C(F)(F)F (stereo not given) | 117.4%
COCCC(=O)N1CCCC1c1nc(O)cc(-c2ccccn2)n1 (stereo not given) | 100.3%
Cc1nc(C)n(C2CCCN(C(=O)c3ccc(NC4CC4)nc3)C2)n1 (stereo not given) | 0.453%
CC(C)(C)c1csc(CNC(=O)C2NCCc3[nH]cnc32)n1 (stereo not given) | -12.08%
CCc1nc(C)c(C(=O)NCCNc2ncccn2)s1 | -5.791%
CCNc1ncc(C)c(-c2cnn(C)c2)n1 | 108.7%
CCOc1ccc(C(C)NC(=O)N2CCC(C(N)=O)CC2)cc1OC (stereo not given) | -11.4%
COc1ccccc1CC(C)N(C)S(C)(=O)=O (stereo not given) | 9.665%
CC(C)N1C(=O)CC(NC(=O)c2cc(Cl)sc2Cl)C1=O (stereo not given) | -12.95%

SMILES | Percent Effect
CCOc1ccc(CC(=O)Nc2cnccc2SCCCO)cc1 | 9.652%
CS(=O)(=O)NCc1cc2n(n1)CCCN(Cc1cccc(C#N)c1)C2 | 3.455%
CCOCC1CN(C(=O)Cc2ccsc2)Cc2ccnn2C1.O=C(O)C(F)(F)F (stereo not given) | 4.742%
CCc1ccc(C2COCCN2C(=O)NCc2cccc(C#N)c2)o1 (stereo not given) | -15.12%
Cn1ccc2c(-c3ccc(NC4CC4)nn3)ccnc21 | -7.533%
COCC1CC2(CCN(c3cccc(C)n3)CC2)CN1c1ncccn1.O=C(O)C(F)(F)F (stereo not given) | 95.56%
CCN(C)Cc1cccc(CNC(=O)CSCc2ccncc2)c1 | 124.3%
COc1ccc(NC(=O)C(c2ccc(OC)cc2)N2CCOCC2)cc1 (stereo not given) | 109.2%
COc1ccccc1C(C)CNC(=O)c1c(C)nn(C)c1OC (stereo not given) | -4.025%
CCOCC(O)c1nc2c([nH]1)CC(C)(C)CNC2=O (stereo not given) | 90.67%
Cc1noc(C)c1CN1CCc2ncnc(-c3cccnc3)c2CC1.O=C(O)C(F)(F)F.O=C(O)C(F)(F)F | 104.6%
c1ccc2oc(CN3CCOC(Cn4cccn4)C3)nc2c1 (stereo not given) | 90.04%
Cc1noc(C[C@@H]2COC[C@H]3CN(S(C)(=O)=O)C[C@@H]23)n1 | -1.05%
Nc1nc(N)c2c(n1)OC1(CCN(C(=O)CC3CCNCC3)CC1)C2 | 145.9%
COc1c(CNCc2cccc(Cn3ccnc3)c2)c(C)nn1C | -8.562%
Cc1cccc(CNC2CCN(CCc3ccncc3)CC2)c1C | -28.44%
O=C(NCCc1nnc2n1CCC2)NCC1(c2ccccc2F)CC1 | 109%
COCCCN1C(=O)CC[C@H]2CN(Cc3cc4ccccc4o3)CC[C@H]21 | -11.4%
CN(C)CCNCC1(O)CCCN(Cc2cccc(F)c2F)C1=O (stereo not given) | -8.676%
CSCCCN(CCN1CCOCC1)Cc1ccco1 | 114.6%
Cc1cnc(CN2CCCC(c3nc4ccccc4n3C(C)C)C2)o1 (stereo not given) | -8.983%
CN(CCN1CCOCC1)C(=O)C1(c2ccc(F)cc2F)CCC1 | 9.471%

SMILES | Percent Effect
Cc1ccc(C(=O)NC(C)Cn2cccn2)c(=O)[nH]1 (stereo not given) | -0.2392%
CS(=O)(=O)N1CCC(C(=O)NC(Cc2ccsc2)c2cccnc2)CC1 (stereo not given) | 127.1%
CN(C)c1ccccc1C(=O)N1C[C@@H](CN2CCCCC2)[C@@H](CO)C1 | -1.886%
COc1ncc(C(=O)N2CCC(c3nc(C)n4ccsc34)CC2)cn1 | 120.4%
O=C(CCCn1cncn1)NC1(c2ccccc2)CCC1 | -7.229%
Cc1csc(C2CCCN(C(=O)c3ccc(=O)n(C)n3)C2)n1 (stereo not given) | 3.739%
O=C(c1cc(Cl)c2c(c1)OCCO2)N1CCCC(n2cncn2)C1 (stereo not given) | -4.605%
Cc1ccc(C)c2c(O)cc(CNCC(=O)N3CCCC3)nc12 | -11.62%
CN(Cc1ccccc1)CC(C)(C)NC(=O)c1ccon1 | 7.047%
c1cnc(N2CCO[C@H]3[C@H](OCCN4CCOCC4)CC[C@@H]32)nc1 | 4.128%
Cc1cccc(-c2nc(C)nn2CC(=O)NC(C)C)c1 | 108.3%
Cc1cccc(N2CCC3(CCN(Cc4ccccn4)CC3)CC2)n1.O=C(O)C(F)(F)F.O=C(O)C(F)(F)F | 8.022%
Cc1nccn1C1(C(=O)O)CCN(Cc2ccc3c(c2)OCCO3)CC1 | -9.809%
Fc1ccc(CNCc2cc(Br)c3c(c2)OCO3)cc1 | -17.14%
Cc1ncoc1C(=O)N1CCn2c(COCC3CC3)cnc2C1C (stereo not given) | -11.18%
Cc1c(NC(=O)NC2CCCC2)cccc1C(=O)N1CCSCC1 | 1.099%
Cn1cc(C(=O)N2C[C@@H]3COC[C@]3(COCc3cccnc3)C2)cn1 | 5.656%
O=C(CC1CCN(CCc2ccccc2)CC1)N1CCCOCC1 | 161.2%
CN(CC1Cc2ccccc2CN1C)C(=O)CSc1ccccn1 (stereo not given) | 0.2013%
O=C1NC2(Cc3ccccc31)CN(CC1CCNC1)C2 (stereo not given) | 109.8%
CC(C)(C#N)C(=O)Nc1nccn1Cc1ccc(Br)cc1 | -2.576%
CCn1nc(C)c2ccn(CC(=O)NCCN3CCCCC3)c(=O)c21 | 109.9%

SMILES | Percent Effect
CCOc1ccc(C#N)cc1NCc1cc(C)on1 | -2.452%
Cc1ccccc1C(C#N)NC(=O)c1cccc2c1OCCO2 (stereo not given) | 0.1196%
Cc1ccc(C(=O)N2C[C@H]3CCCC(OCc4cccnc4)[C@H]3C2)cn1.O=C(O)C(F)(F)F.O=C(O)C(F)(F)F (stereo not given in full) | -3.164%
Cc1cnn(CC2CCCN2C(=O)c2cccc3c2OCO3)c1 (stereo not given) | -6.859%
COc1ccccc1CC(=O)NCCCN1CCCC1C(=O)N(C)C (stereo not given) | -7.215%
O=C(N[C@@H]1CN(Cc2ccc(F)cc2)C[C@H]1O)c1cscn1 | 113.4%
Cn1cncc1CNC1CC2(CCN(S(C)(=O)=O)CC2)c2ccccc21.O=C(O)C(F)(F)F (stereo not given) | -9.896%
O=C(Cc1ccc2c(c1)CCO2)N1CCCC(n2cccn2)C1 (stereo not given) | -1.485%
CN(C)S(=O)(=O)N1CC[C@]2(C[C@H](Oc3ncccc3F)CO2)C1.O=C(O)C(F)(F)F | -14.15%
CCS(=O)(=O)NCC1CCN(c2cnccn2)CC1 | 106%
O=C(O)[C@@H]1CN(Cc2c[nH]c(CC3CCCC3)n2)C[C@H]1c1ccccn1 | -9.177%
COCCC(=O)N1CCC(Nc2ncc(Br)cn2)CC1 | -2.915%
Cc1nnc(N2C[C@H](OCc3cccnc3)[C@H]3OCCC[C@H]32)s1.O=C(O)C(F)(F)F.O=C(O)C(F)(F)F | -2.334%
O=C(CN1CCOCS1(=O)=O)NCCc1ccc(Cl)cc1 | 2.599%
O=S(=O)(Cc1ccccc1Cl)NC(CO)c1ccco1 (stereo not given) | -8.194%
CC1CCc2nc(O)c(C(=O)NCCN(C)C)cc2C1 (stereo not given) | 7.628%
CCNC(=O)[C@@H]1C[C@@H](NC(=O)c2cccnc2O)CN1Cc1ccsc1 | 9.29%
Cc1ccc(F)c(S(=O)(=O)N2CCCC2c2ccncc2)c1 (stereo not given) | 113.4%
CN(C)C(=O)CCC(=O)NCc1cccnc1-n1cnc2ccccc21 | -4.725%
Cn1c(CO[C@H]2CN(S(C)(=O)=O)C[C@H]2F)nc2ccccc21 | 0.03029%
O=C(c1ccc(Cn2cccc2)cc1)N1CCN(CCO)CC1 | 94.5%
COCCN1C(=O)[C@]2(CC[C@@H]3CN(C(=O)NCC(C)C)C[C@@H]32)N=C1C | -10.16%

SMILES | Percent Effect
O=S(=O)(C1CC1)N1CCC2(CCCN(c3ncc(F)cn3)C2)C1 (stereo not given) | -1.558%
O=C(c1ccncc1)N1CCCC(c2cc(C(F)F)n3ncnc3n2)C1 (stereo not given) | 88.08%
CN1CC(=O)N(c2cccc(F)c2)CC12CCN(Cc1ccccn1)C2 (stereo not given) | 2.437%
C=C(C)COc1cccc(C(=O)N(C)C(C)c2ccncn2)c1 (stereo not given) | -7.553%
CCOCC1CN(C(=O)c2cnoc2C)Cc2cnn(C)c21.O=C(O)C(F)(F)F (stereo not given) | 112.3%
CCc1ccc(S(=O)(=O)N2CCCn3ncnc32)s1 | 83.72%
CC(C)NC(=O)c1ccc2c(c1)nc1n2CCN(Cc2ccccc2)C1 | 112.9%
CN(C)c1nc2c(c(N3CCC(O)CC3)n1)CN(CC1CCNC1)CC2 (stereo not given) | -8.406%
O=C1CO[C@H]2CN(S(=O)(=O)c3ccccc3)C[C@H]2N1Cc1ccccc1 | -0.9845%
CCCc1cc(CNC2CCN(c3nc(C)cc(C)n3)CC2)on1 | 99.03%
CCc1nc(NS(=O)(=O)c2cc(C)ccc2F)no1 | 7.249%
COc1ncccc1CNc1cc(N2CCCC2CO)ncn1 (stereo not given) | 0.4879%
Cc1ccc2[nH]c(=O)c(CN(C)Cc3cc(C4CC4)[nH]n3)cc2c1 | -5.439%
O=C(Nc1cc(N2CCOCC2)ncn1)c1cnccn1 | -2.836%
O=C(CS(=O)(=O)Cc1nnnn1C1CC1)NCCc1ccccc1 | -17.89%
Cc1ccc(N2C[C@H]3OCC[C@H]3[C@H](C(=O)NC3CCC3)C2)nn1 | -15.47%
CC(NC(=O)c1cccc(CN2CCN(C)CC2)c1)c1nccs1 (stereo not given) | 12.68%
COCCN1CCN(CC(=O)N(C)Cc2cccc(F)c2)CC1C (stereo not given) | -2.425%
Cc1ccccc1C(=O)N1CC(C(=O)NCC2CC2)C2(CCOCC2)C1 (stereo not given) | -6.965%
Cc1c(C(C)Nc2ncnc3sccc23)cnn1C (stereo not given) | -5.704%
COCC(=O)N1Cc2nc3c(C)c(-c4cccs4)nn3c(O)c2C1 | 99.09%
CCNC(=O)N1CCC(NC(=O)NCCc2cc3ccccc3o2)C1 (stereo not given) | -2.435%
